This is part of a sample that, as a whole, favours compounds with a hit. Of some 79,000 tested, about 15% had one in any assay. Cut-off read from the data, not from the text of the source: active = growth inhibition above about 70%; inactive = the rest.
How the values were obtained:
[1] = NCI Yeast Anticancer Drug Screen. Data for the rad50 strain (AID 155);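 note: 0% = growth of vehicle-only cultures of the same strain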; details: S. cerevisiae rad50 strain growth inhibition; at 50.0 µM; stronger effect = higher value
Method in brief: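 A DNA repair-deficient yeast mutant serves as the test organism; compound-induced growth inhibition is calculated against vehicle-treated cells.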

[2] = NCI Yeast Anticancer Drug Screen. Data for the mec2-1 strain (AID 157); details: S. cerevisiae mec2-1 strain, at 50.0 µM, stronger effect = higher value
Method in brief: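 Test agents were screened against the mec2-1 yeast strain, with defined DNA repair or cell cycle alteration. Growth was scored as inhibition against vehicle-only controls.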

[3] = NCI Yeast Anticancer Drug Screen. Data for the sgs1 mgt1 strain (AID 161);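 note: 0% = growth of cultures given vehicle only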; details: S. cerevisiae sgs1 mgt1 strain, at 50.0 µM, stronger effect = higher value
Method in brief: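 Genetically altered yeast, compound exposure, growth inhibition relative to vehicle.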

[4] = NCI Yeast Anticancer Drug Screen. Data for the cln2 rad14 strain (AID 165);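 note: 0% = growth equal to vehicle treated cultures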; details: S. cerevisiae cln2 rad14 strain, at 50.0 µM, stronger effect = higher value
Method in brief: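 Growth of compound-exposed yeast (cln2 rad14 genotype) measured and expressed as inhibition relative to vehicle.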

[5] = NCI Yeast Anticancer Drug Screen. Data for the bub3 strain (AID 167); details: S. cerevisiae bub3 mutant strain, at 50.0 µM, stronger effect = higher value
Method in brief: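 Inhibition values come from growth of compound-treated mutant yeast normalised to vehicle-treated controls.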

[6] = NCI Yeast Anticancer Drug Screen. Data for the mlh1 rad18 strain (AID 175); details: S. cerevisiae mlh1 rad18 strain growth inhibition; at 50.0 µM; stronger effect = higher value
Method in brief: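 In this whole-cell yeast screen, a strain with altered DNA damage repair is challenged with compound, and its growth is measured against matched vehicle-treated controls.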

Measured: growth inhibition

COc1ccc(-c2nnc(-c3nsc4ccccc34)o2)cc1
inactive: [1] -12.8% | [2] -31.9% | [3] -21.5% | [4] -2.5% | [5] 18.5% | [6] -14.1%

CNC(=S)N/N=C(C)\C=N/Nc1ccc(Br)cc1
inactive: [1] 46.4% | [2] 14.1% | [3] 34.7% | [4] -18.9% | [5] 21.2% | [6] 25.9%

CCCCCCCCCCCCCCCCCCNC(=O)NCc1ccncc1
inactive: [1] -13.3% | [2] 1.8% | [3] -11.3% | [4] -4.3% | [5] -0.35% | [6] 9.3%

C=CCCC12CCCC(=O)C1Sc1ccc3ccccc3c12 (stereo unspecified)
inactive: [1] 9.8% | [2] -3.85% | [3] 11.3% | [4] 10.8% | [5] 35.3% | [6] 7.15%

CC(=O)OCC(COC(C)=O)C(C)=O
inactive: [1] -7.35% | [2] -5.75% | [3] -8.5% | [4] 21.6% | [5] 4.65% | [6] -22.6%

CCOC(=O)C1=C(C(=O)c2ccc(OC)cc2)C(c2cccc([N+](=O)[O-])c2)C(C(=O)c2ccc(OC)cc2)=C(C(=O)OCC)N1
inactive: [1] -30.8% | [2] -1.6% | [3] -2.5% | [4] -2.85% | [5] -6.45% | [6] 2%

ClCCOC(c1ccc(Cl)cc1)c1ccc(Cl)cc1
inactive: [1] -1.6% | [2] 3.5% | [3] -4.55% | [4] -12.9% | [5] 0.45% | [6] 19.8%

C/C=C/C1OC(OC)(OC)C1(OC)OC (stereo unspecified)
inactive: [1] 38.8% | [2] 9.85% | [3] 18.9% | [4] 3.25% | [5] 11.3% | [6] 11.6%

CC(C)CC(NC(=O)C(C)NC(=O)C(NC(=O)OCc1ccccc1)C(C)O)C(=O)NC(CC(C)C)C(=O)NCC(=O)NN (stereo unspecified)
inactive: [1] 12.1% | [2] 1.9% | [3] 0.05% | [4] -0.3% | [5] -5.1% | [6] -15.6%

CCc1nc(N)nc(N)c1-c1ccc(Cl)c(N=CN(C)C)c1
inactive: [1] 31.8% | [2] 23.1% | [3] 26.9% | [4] 29.8% | [5] 16.6% | [6] 51.5%

CCCCN=C=C(c1ccccc1)c1ccccc1
inactive: [1] 22% | [2] 12.5% | [3] -0.85% | [4] -35.8% | [5] -7.75% | [6] -15.1%

CCCc1ccc(N)cc1
inactive: [1] 3.25% | [2] -38.4% | [3] -9.1% | [4] -18.1% | [5] -24.4% | [6] -15.7%

COC(=O)c1ccccc1N=NNc1ccc(C(F)(F)F)c([N+](=O)[O-])c1
inactive: [1] -10.4% | [2] -1.85% | [3] 16.1% | [4] -2.35% | [5] 9.95% | [6] -11.7%

CCN(CC)c1ccc(C(C#N)(c2ccc(N(CC)Cc3cccc(S(=O)(=O)O)c3)cc2)c2ccc(N(CC)Cc3cccc(S(=O)(=O)O)c3)cc2)cc1
inactive: [1] -1% | [2] 8.15% | [3] 4.55% | [4] -7.7% | [5] -7.45% | [6] 29.6%

COC(=O)N/N=C/c1oc(-c2cccc([N+](=O)[O-])c2)c(-c2cccc([N+](=O)[O-])c2)c1[N+](=O)[O-]
inactive: [1] 19.4% | [2] 30.1% | [3] 16.5% | [4] 22.6% | [5] 21% | [6] 22.6%

CN(C)c1cc(N(C)C)c2cc(C#N)ccc2n1
inactive: [1] 15.4% | [2] 3.05% | [3] 17.2% | [4] -5.45% | [5] 0.9% | [6] 5.75%

Cc1ccc2cccc([N+](=O)[O-])c2n1
inactive: [1] 15.8% | [2] -23.5% | [3] 3.75% | [4] 27.4% | [5] 1.2% | [6] 14.3%

CC(=O)N[N+](C)(C)C
inactive: [1] -20% | [2] -39.2% | [3] 11.5% | [4] 4.05% | [5] 1.2% | [6] 7.9%

CCN(CC)P(=O)(c1ccc2c(c1)OCCOCCOCCOCCO2)N(CC)CC
inactive: [1] 28.9% | [2] 22.9% | [3] 21.7% | [4] 23.3% | [5] 33.6% | [6] 37%

COC(=O)c1ccc(OC(=O)Nc2ccc(Br)cc2)cc1
inactive: [1] 11.3% | [2] 26.4% | [3] 27% | [4] -4.2% | [5] 37.2% | [6] 19.9%

NNc1nc2ccccc2c(=O)n1NC(=O)C(=O)Nc1cccc(C(F)(F)F)c1
inactive: [1] -0.35% | [2] 17.6% | [3] -3.9% | [4] -38.6% | [5] -6.15% | [6] 31.4%

O=C(OCC(O)C(O)C(O)COC(=O)c1ccccc1)c1ccccc1 (stereo unspecified)
inactive: [1] -11.6% | [2] -5.05% | [3] -25.4% | [4] -23.6% | [5] -22.8% | [6] -13.1%

N#Cc1ccc(OC(=O)Nc2ccccc2C(F)(F)F)cc1
inactive: [1] 2.4% | [2] -18.9% | [3] -5.2% | [4] -2.1% | [5] -14.9% | [6] -0.85%

CC(C)(C)c1cc(CN2CCOCC2)cc(C(C)(C)C)c1O
inactive: [1] 8% | [2] 5% | [3] 0.7% | [4] 0.15% | [5] -3.15% | [6] 14.3%

CC(=O)OC1CCC2(C)C(CCC3C2CCC2(C)C(C(C)C(=O)O)CCC32)C1 (stereo unspecified)
inactive: [1] -10.7% | [2] 1.85% | [3] 1.45% | [4] 10.8% | [5] -3.6% | [6] 3.9%

CC1CC(=O)C(CC(=O)O)[C@H]1C(C(=O)C(=O)Nc1cc(Cl)ccc1Cl)[N+](=O)[O-] (stereo partly specified)
inactive: [1] 1.45% | [2] -11.3% | [3] -10.1% | [4] 14.7% | [5] -13.3% | [6] -2%

c1ccc(CC[n+]2ccncc2)cc1
inactive: [1] -8.75% | [2] 6.8% | [3] -8.4% | [4] -10.2% | [5] 7.15% | [6] -17.3%

COc1cc(N=C(N)N=C(N)N)c2ncccc2c1
inactive: [1] -3.1% | [2] -18.1% | [3] -11.9% | [4] -41% | [5] -3.75% | [6] -13.2%

Cc1ccc(-c2c(N)nc(NC#N)nc2CCC(=O)Nc2ccccc2[N+](=O)[O-])cc1
inactive: [1] 1.9% | [2] 1.35% | [3] -14.6% | [4] 5.5% | [5] 3.7% | [6] 5.4%

CCC(CC)(C(=O)O)C(=O)O
inactive: [1] 34.1% | [2] 9.3% | [3] -3.35% | [4] -33.2% | [5] 12.7% | [6] 5.8%

CCCC(CCC)(CCC)CCN(C)C
inactive: [1] -6.85% | [2] -5.95% | [3] -14.9% | [4] -23.9% | [5] -8.65% | [6] -33.8%

O=C(O)/C=C/C(=O)Nc1cc(Cl)cc2c1-c1c(Cl)cc(Cl)cc1C2=O
inactive: [1] 30.9% | [2] 8.95% | [3] 31.6% | [4] -52.6% | [5] -4% | [6] 4.25%

Cc1cc(N=Nc2ccc(C(=O)Nc3ccc4cc(S(=O)(=O)O)ccc4c3)cc2)c(N)c(N=Nc2ccc(N=Nc3ccc(O)c(C(=O)O)c3)cc2)c1N
inactive: [1] 8.2% | [2] 29.6% | [3] 53.8% | [4] -21.9% | [5] -11.3% | [6] 44.6%

COc1ccc(/C(Cl)=C(\CN(C)C)c2ccc(OC)c(OC)c2)cc1OC
inactive: [1] 41.5% | [2] 18.6% | [3] 10.3% | [4] 27.9% | [5] -5.85% | [6] 24.1%

CCC(CC)COC(=O)CC(CC(=O)OCC(CC)CC)C(=O)OCC(CC)CC
inactive: [1] -12.3% | [2] -4.85% | [3] 9.35% | [4] -20.1% | [5] 1.1% | [6] 24.6%

COc1ccc(C(=O)C(O)c2ccc(OC)cc2)cc1 (stereo unspecified)
inactive: [1] 8.15% | [2] -8.65% | [3] -1.55% | [4] -16.4% | [5] -4.35% | [6] 26.1%

O=C(Nc1ccc(CSc2ccc(Cl)cc2)o1)N1CCOCC1
inactive: [1] 15.7% | [2] 8% | [3] 40.8% | [4] 20.9% | [5] 38.4% | [6] 25.4%

COc1cccc(C(OC(=O)c2ccccc2)c2nncc3ccccc23)c1OC (stereo unspecified)
inactive: [1] 32.4% | [2] 11.8% | [3] 9.6% | [4] 5.9% | [5] 9.85% | [6] 5.8%

O=C(NCCCCCCNC(=O)NCc1ccc(Cl)c(Cl)c1)NCc1ccc(Cl)c(Cl)c1
inactive: [1] 13.6% | [2] 4% | [3] -3.8% | [4] -3.8% | [5] -1.9% | [6] 16.9%

O=C(Nc1ccc2c(O)c(N=Nc3ccc(N=Nc4ccc(S(=O)(=O)O)cc4)cc3)c(S(=O)(=O)O)cc2c1)c1ccccc1
inactive: [1] 18.9% | [2] -5.8% | [3] 2.9% | [4] -9.1% | [5] 8.8% | [6] 14.7%

CCCCC1(CC)COC2(CCCC2)OC1
inactive: [1] 18.6% | [2] 2.25% | [3] -11.6% | [4] 3.2% | [5] -9.7% | [6] 12.4%

From PubChem BioAssay (NCI)
